High-throughput results deposited in PubChem BioAssay by Broad Institute.
NOMO-1 viab = STK33 inhibitor candidate reducing NOMO-1 cell viability | inhibition, % (concentration not given with the values) | AID 2330 | NOMO-1 AML viability, CellTiter-Glo luminescence, 72 h | 37,000 compounds, 7.5% hits; in the data active = inhibition above about 80%; inconclusive = no clear call, values can overlap the other calls
Shh pathway inh = Sonic Hedgehog pathway inhibition; Shh-LIGHT2 Gli-luciferase reporter, 30 h; inhibition, % (concentration not given with the values); 22,000 compounds, 2.1% hits; AID 2313;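 active = mean inhibition across valid replicates above about 65%, limit read from the data; inconclusive = mean under the limit, yet half or more replicates past it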;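 also: pathway switched on by Shh-conditioned medium diluted 1 in 25 in low serum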
MITF inh = MITF inhibition; 37,000 compounds, 0.28% hits; TRPM1 promoter luciferase, luminescence, 24 h; AID 2240; inhibition, % (concentration not given with the values); in the data active = inhibition above about 85%; inconclusive = no clear call, values can overlap the other calls; inactive = below about 68%;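 also: human melanocyte line stably carrying TRPM1 promoter luciferase reporter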
PD-1 reversal = reversal of PD-1 mediated T-cell inhibition; primary human CD4 T cells, PD-L1 beads, CellTiter-Glo 96 h; activation, % (no concentration beside the values); 29,000 tested, under 10 active; AID 2316; call rule not given here;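 also: 0% = median vehicle wells and 100% = positive control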
* marks the source's active call; other numbers are inactive results; ? = inconclusive; . = no result given; ! = not active in a repeat. In the library only some 8.1% were active in any assay of this set; here they are far more common.

SMILES	NOMO-1 viab	Shh pathway inh	MITF inh	PD-1 reversal
O=C(c1ccccc1)c1cccc(N=Cc2c(O)[nH]c(=O)[nH]c2=O)c1	-15	-40	0	1
C[C@H](CO)N1C[C@H](C)[C@H](CN(C)S(=O)(=O)c2ccccc2)Oc2ccc(NC(=O)Nc3ccc(C(F)(F)F)cc3)cc2CC1=O	128*	-12	30	-6
CCCCCCCCC/C=C/CCCCC(=O)C1C(=O)CCC(O)C1=O (stereo unspecified)	109*	-8	30	0
Cc1nc(SC2CCCCN(C(=O)c3ccc(Cl)cc3)C2=O)c2c3c(sc2n1)CCCC3 (stereo unspecified)	93*	19	-21	0
CNC[C@H]1Oc2c(NC(=O)c3nc4ccccc4s3)cccc2C(=O)N([C@H](C)CO)C[C@@H]1C	97*	32	45	3
COc1ccc(OC)c(C2Nc3nc4ccccc4n3C(C)=C2C(=O)Nc2ccc(C)cc2C)c1 (stereo unspecified)	85*	.	5	-1
OCCN1CCN(CCCN2c3ccccc3Sc3ccc(C(F)(F)F)cc32)CC1	119*!	?	17	.
C[C@H]1CN([C@@H](C)CO)C(=O)c2cccc(NC(=O)Nc3ccc(C(F)(F)F)cc3)c2O[C@@H]1CN(C)Cc1ccc(-c2ccccc2)cc1	85*	-23	14	-5
O=S(=O)(NCC(O)Cn1c2ccc(Cl)cc2c2cc(Cl)ccc21)c1ccccc1 (stereo unspecified)	113*	.	5	.
COc1ccc(NC(=O)N(C)C[C@@H]2Oc3ccc(NC(=O)c4ccncc4)cc3C(=O)N([C@@H](C)CO)C[C@@H]2C)cc1	5	.	-19	1
Cc1cc(C(=O)Nc2cccc3c2O[C@H](CN(C)Cc2ccc(C(=O)Nc4ccccc4N)cc2)[C@H](C)CN([C@@H](C)CO)C3=O)n(C)n1	128*	.	5	-4
C[C@@H]1CCCCO[C@@H](CN(C)Cc2ccc(C(=O)Nc3ccccc3N)cc2)[C@@H](C)CN([C@H](C)CO)C(=O)c2cc(NC(=O)Nc3ccc(F)cc3)ccc2O1	111*	.	-16	1
CC(C)NC(=O)Nc1cccc2c1O[C@H](CN(C)Cc1ccc(C(=O)Nc3ccccc3N)cc1)[C@H](C)CN([C@@H](C)CO)C2=O	139*	.	17	-3
CCCCOC(=O)c1cc2c(cn1)[nH]c1ccccc12	44	-119	-46	.
CC1CCC(C(C)C)C(=O)/C1=C/c1ccc(N(C)C)cc1 (stereo unspecified)	63	.	-33	-1
O=C(CC1(O)C(=O)N(Cc2ccccc2)c2ccc(Br)cc21)c1ccc2c(c1)OCCO2 (stereo unspecified)	5	.	5	1
C[C@H](CO)N1C[C@H](C)[C@@H](CN(C)Cc2ccccc2)Oc2c(NC(=O)Nc3ccc(C(F)(F)F)cc3)cccc2C1=O	115*	-43	46	-7
C[C@@H]1CN([C@@H](C)CO)C(=O)c2cccc(NC(=O)C3CC3)c2O[C@H]1CN(C)Cc1ccc(Oc2ccccc2)cc1	100*	2	27	-4
FC(F)(F)c1nnc(Nc2cccnc2)s1	-22	-8	7	1
CCOc1ccc2nc(S/C=C/C(=O)c3ccc(Cl)cc3)sc2c1	42	-24	-20	1
C[C@H](CO)N1C[C@H](C)[C@H](CN(C)Cc2ccc(C(=O)Nc3ccccc3N)cc2)Oc2ccc(NC(=O)C3CC3)cc2CC1=O	127*	.	2	-5
CC(C)NC(=O)N(C)C[C@@H]1Oc2c(NC(=O)Nc3ccc(C(F)(F)F)cc3)cccc2C(=O)N([C@@H](C)CO)C[C@@H]1C	67	-43	-15	-1
C[C@H](CO)N1C[C@H](C)[C@H](CN(C)C(=O)NC2CCCCC2)Oc2ccc(NC(=O)Nc3ccccc3)cc2CC1=O	-2	-18	-12	3
Cc1sc(N)nc1C12CC3CC(CC(C3)C1)C2	105*	24	10	-1
C[C@H]1CN([C@@H](C)CO)C(=O)c2cccc(NC(=O)c3ccc(-c4nccs4)cc3)c2O[C@@H]1CN(C)Cc1ccc(-c2ccccc2)cc1	?	22	30	.
SMILES	NOMO-1 viab	Shh pathway inh	MITF inh	PD-1 reversal
S=C1NC2=C(CCc3ccccc32)C(c2ccccc2)N1 (stereo unspecified)	13	51	17	-2
O=C(COc1ccc([N+](=O)[O-])cc1)Nc1ccc(N2CCN(C(=O)c3ccco3)CC2)cc1	-2	.	-1	.
COc1ccc(C(=O)NC(c2ccc(OC)c(OC)c2)c2cc(Cl)c3cccnc3c2O)cc1 (stereo unspecified)	122*	.	60	-13
C[C@@H]1CN([C@H](C)CO)C(=O)Cc2cc(NC(=O)Nc3ccccc3)ccc2O[C@H]1CN(C)Cc1ccc(-c2ccccc2)cc1	4	-29	1	0
C[C@@H]1CN([C@@H](C)CO)C(=O)c2cccc(NC(=O)c3ccc(-c4nccs4)cc3)c2O[C@H]1CN(C)Cc1ccc(C(=O)Nc2ccccc2N)cc1	126*	.	38	-1
C/C=C(/C)C(=O)O[C@H]1C=C(C)C[C@H](OC(=O)c2ccc(O)cc2)C2[C@](O)(C(C)C)CC[C@@]21C (stereo partly specified)	122*	10	42	-6
CSc1sc(=S)sc1SC	-24	.	-24	1
C[C@H]1CN([C@@H](C)CO)C(=O)Cc2cc(NC(=O)Cc3ccccc3)ccc2O[C@@H]1CN(C)Cc1ccccc1	9	22	13	-2
Cc1ccc(OCC(=O)Nc2cccc(C(=O)O)c2)c(Br)c1	19	.	87*	.
COc1ccc(C(NC(=O)c2cccnc2)c2cc(Cl)c3cccnc3c2O)cc1OC (stereo unspecified)	109*	.	53	.
Oc1c(C(c2ccncc2)N2CCCC2)ccc2cccnc12 (stereo unspecified)	143*	35	21	-4
C/C(=C/CCC(CO)C1CCC2(C)C3CCC4C(C)(C)C(OC5OC(CO)C(O)C(O)C5O)CC(O)C45CC35CCC12C)COC1OC(CO)C(O)C(O)C1O (stereo unspecified)	.	3	.	.
NC(=O)CN1C(=O)C(O)(CC(=O)c2ccc(Cl)cc2Cl)c2ccccc21 (stereo unspecified)	-6	.	-1	.
COc1ccc(NC(=O)N(C)C[C@@H]2Oc3c(NC(=O)Nc4ccc(F)cc4)cccc3C(=O)N([C@@H](C)CO)C[C@@H]2C)cc1	6	-4	-10	.
C[C@H]1CN([C@@H](C)CO)C(=O)c2cc(NS(=O)(=O)c3cn(C)cn3)ccc2O[C@H]1CN(C)C(=O)Nc1ccc(F)cc1	-9	-1	-2	0
